Shown are actives, neighbours in structure and some others; about 3.1% of the full set was active somewhere.
TRb-SRC2 inh – qHTS for Inhibitors of the Interaction of Thyroid Hormone Receptor and Steroid Receptor Coregulator 2; AID 1469, 2008; hit rate 0.065% among 280,000; TRbeta-SRC2 peptide binding, fluorescence polarization; receptor liganded with 1 µM T3; Thyroid hormone receptor beta (Homo sapiens), P10828; Potency, µM (doses to about 106 µM), without a hit: top-dose activity change, negative = inhibition, hits mostly inhibitors;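 note: plate controls were bound peptide for no effect and peptide without receptor for full effect; nearly all actives have a fitted effect of over 50% in size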
Target sequence (P10828 whole entry, looked up): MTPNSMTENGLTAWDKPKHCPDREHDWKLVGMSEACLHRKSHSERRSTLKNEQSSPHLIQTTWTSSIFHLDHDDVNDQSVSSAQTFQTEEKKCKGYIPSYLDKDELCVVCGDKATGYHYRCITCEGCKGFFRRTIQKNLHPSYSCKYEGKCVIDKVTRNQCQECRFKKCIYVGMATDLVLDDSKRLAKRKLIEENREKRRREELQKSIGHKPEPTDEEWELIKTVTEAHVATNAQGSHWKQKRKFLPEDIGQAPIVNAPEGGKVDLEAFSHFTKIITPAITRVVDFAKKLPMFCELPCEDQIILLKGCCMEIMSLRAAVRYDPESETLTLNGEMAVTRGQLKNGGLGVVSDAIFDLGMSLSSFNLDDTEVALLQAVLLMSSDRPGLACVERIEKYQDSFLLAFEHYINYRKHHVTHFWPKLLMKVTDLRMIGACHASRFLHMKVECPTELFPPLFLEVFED
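Human TRb ligand-binding domain (0.6 uM) is mixed with 20 nM Texas Red SRC2 peptide and 1 uM T3; after compound addition and 5 hr at ambient temperature, polarization is measured and normalized to unbound and bound controls.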
Tau fluor cs – Counterscreen qHTS for Inhibitors of Tau Fibril Formation, Fluorescence Polarization; tau K18 P301L Alexa594 fluorescence, heparin fibrillization; Potency, µM (highest dose often 57.7 µM), without a hit: at the top dose activity change, negative = decrease; hit rate 0.93% among 280,000; AID 1463, 2008; note: nearly all actives have a fitted effect of over 55% in size
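Human K18 P301L tau (15 uM unlabeled plus 0.24 uM Alexa 594-labeled, final) in 100 mM sodium acetate pH 7 was mixed with compound and 20 uM heparin and incubated 6 hr at 37 C.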
TR SRC2 fluor cs – Total Fluorescence Counterscreen for Inhibitors of the Interaction of Thyroid Hormone Receptor and Steroid Receptor Coregulator 2; Potency, µM (doses to about 106 µM), without a hit: top-dose fluorescence change, negative = quenching; hit rate 0.29% among 280,000; AID 1479, 2009; TRb/SRC2 Texas Red total fluorescence interference; active = well fitted curve in either direction with a large enough effect; inconclusive = small, poorly fitted or top-dose-only effect
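Human TRβ ligand-binding domain (0.6 uM) and Texas Red SRC2 peptide (20 nM) in Tris buffer with 1 uM T3 and 5% DMSO were incubated with pinned compound for 5 hr at ambient temperature. Total fluorescence was computed as S + 2P (555/632 nm).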
Tau fibril FP – qHTS for Inhibitors of Tau Fibril Formation, Fluorescence Polarization; hit rate 0.39% among 280,000; K18 P301L tau heparin fibrillization, Alexa594 FP, 6 h; Potency, µM (top dose mostly 57.7 µM), inactives show at the highest dose activity, negative = inhibition, most hits filed as inhibitors; Microtubule-associated protein tau (Homo sapiens), P10636; note: nearly all actives have a fitted effect of over 55% in size
Target sequence (P10636 561-689 P618L limits assumed): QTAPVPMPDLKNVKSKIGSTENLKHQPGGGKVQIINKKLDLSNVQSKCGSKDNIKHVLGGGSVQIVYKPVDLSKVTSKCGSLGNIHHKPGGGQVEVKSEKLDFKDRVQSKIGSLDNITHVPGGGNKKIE
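Compound effects on tau fibrillization are measured by Alexa 594 fluorescence polarization (ex 555, em 632 nm). K18 P301L tau is used at 15 uM with 0.24 uM labeled tracer, and 20 uM heparin induces aggregation over 6 hr at 37 C.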
Tau ThT inhib – qHTS for Inhibitors of Tau Fibril Formation, Thioflavin T Binding | Potency, µM (doses to about 57.4 µM), without a hit: top-dose activity, negative = inhibition, hits mostly inhibitors | Microtubule-associated protein tau (Homo sapiens), P10636 | recombinant tau K18 P301L (four-repeat tau fragment), heparin-induced fibrillization, ThT fluorescence | hit rate 2.1% among 270,000 | AID 1460, 2008; note: nearly all actives have a fitted effect of over 55% in size
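Heparin-induced fibrillization of the P301L-mutant K18 repeat-domain fragment of human tau was followed by ThT binding in quantitative high-throughput format.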
The depositor's hits bear a star; [ ] = remark or other dose. Unless noted, calls come from the whole dose curve; as a rule, active = well fitted curve in the direction sought with a large enough effect; inconclusive = small, poorly fitted or top-dose-only effect, or another doubt; inactive = no such curve, though single readings can be large; an effect the other way counts as inactive or inconclusive. Unless noted, % is set by controls: 0 for no effect and ±100 for the full control effect; potency is the fitted concentration of half-maximal effect.

Results for CCOC(=O)C/C(C)=N\Nc1nc(-c2ccccc2)cs1 ?
TRb-SRC2 inh: 4.0%; Tau fluor cs: inconclusive; TR SRC2 fluor cs: -6.7%; Tau fibril FP: inconclusive; Tau ThT inhib: 14.1µM*

What do the screens show for `Cc1ccc2nc(/C(C#N)=C\c3ccc([N+](=O)[O-])o3)[nH]c2c1`?
TRb-SRC2 inh: inconclusive; Tau fluor cs: 12.6µM*[quencher]; TR SRC2 fluor cs: 14.5%; Tau fibril FP: inconclusive; Tau ThT inhib: 8.91µM*

What do the screens show for `CC1(C)CC2(CC(c3ccccc3F)c3ccc(O)c(O)c3O2)NC(=S)N1` (configuration not stated)?
TRb-SRC2 inh: -1.0%; Tau fluor cs: inconclusive; TR SRC2 fluor cs: -3.8%; Tau fibril FP: inconclusive; Tau ThT inhib: 22.4µM*

Results for Nc1nc(N)c(N=Nc2ccc(Cl)cc2)c(=O)[nH]1 ?
TRb-SRC2 inh: -3.7%; Tau fluor cs: -2.2%; TR SRC2 fluor cs: -1.5%; Tau fibril FP: 8.2%; Tau ThT inhib: inconclusive

How did CC(=O)c1ccc(NS(=O)(=O)c2ccc3[nH]c4c(c3c2)CCCC4)cc1 do in these assays?
TRb-SRC2 inh: 4.3%; Tau fluor cs: 8.91µM*[quencher]; TR SRC2 fluor cs: 8.6%; Tau fibril FP: -7.0%; Tau ThT inhib: 10.7%

What do the screens show for `O=C(Nc1ccc(C(F)(F)F)cc1)c1cc(S(=O)(=O)NCC2COc3ccccc3O2)ccc1F` (configuration not stated)?
TRb-SRC2 inh: 3.4%; Tau fluor cs: inconclusive; TR SRC2 fluor cs: -5.6%; Tau fibril FP: 12.6µM*; Tau ThT inhib: 7.4%

How did O=C(O)c1cccc(NC(=O)c2cccc(S(=O)(=O)Nc3cccc(C(=O)O)c3)c2)c1 do in these assays?
TRb-SRC2 inh: -7.2%; Tau fluor cs: -1.9%; TR SRC2 fluor cs: -5.0%; Tau fibril FP: -11.8%; Tau ThT inhib: -0.6%

What do the screens show for `CC(CNC(=O)Cn1c(-c2cccs2)cc2ccccc21)c1ccccc1` (configuration not stated)?
TRb-SRC2 inh: 1.1%; Tau fluor cs: -23.9%; TR SRC2 fluor cs: 8.2%; Tau fibril FP: -2.9%; Tau ThT inhib: -4.4%

How did CC1=NOC(=O)/C1=C\c1ccc(-c2cc(Cl)ccc2Cl)o1 do in these assays?
TRb-SRC2 inh: -1.0%; Tau fluor cs: -28.8%; TR SRC2 fluor cs: -1.8%; Tau fibril FP: -0.8%; Tau ThT inhib: inconclusive

Results for Cc1nc(CSc2nnc(N)s2)cs1 ?
TRb-SRC2 inh: -1.4%; Tau fluor cs: -3.5%; TR SRC2 fluor cs: -4.9%; Tau fibril FP: 6.6%; Tau ThT inhib: -6.9%

How did COc1cccc2c1C(=O)C=C(C)C2=O do in these assays?
TRb-SRC2 inh: 7.5%; Tau fluor cs: 7.08µM*[quencher]; TR SRC2 fluor cs: -6.3%; Tau fibril FP: inconclusive; Tau ThT inhib: 7.08µM*

Results for CCCCCCCCCCCCCCCC[N+](C)(C)CC ?
TRb-SRC2 inh: 9.1%; TR SRC2 fluor cs: 0.7%

What do the screens show for `CC(C)c1ccc(C2Sc3ccccc3NC3=C2C(=O)c2ccccc23)cc1` (configuration not stated)?
TRb-SRC2 inh: 12.3%; Tau fluor cs: inconclusive; TR SRC2 fluor cs: -5.0%; Tau fibril FP: inconclusive; Tau ThT inhib: inconclusive

Results for COc1ccc(NCc2cc3cc4c(cc3n(CC(=O)Nc3ccc(C)cc3)c2=O)OCO4)cc1 ?
TRb-SRC2 inh: -2.3%; Tau fluor cs: 22.4µM*[quencher]; TR SRC2 fluor cs: -1.7%; Tau fibril FP: inconclusive; Tau ThT inhib: -22.1%

What do the screens show for `CC(=O)N1CCc2nc3sc(C(=O)c4ccc(F)cc4)c(N)c3c(C(F)(F)F)c2C1`?
TRb-SRC2 inh: -5.8%; Tau fluor cs: -14.3%; TR SRC2 fluor cs: -4.9%; Tau fibril FP: 8.5%; Tau ThT inhib: 4.47µM*

Results for CCOC(=O)c1c(N)n(-c2ccc(N)cc2)c2nc3ccccc3nc12 ?
TRb-SRC2 inh: 1.7%; Tau fluor cs: -12.2%; TR SRC2 fluor cs: -14.3%; Tau fibril FP: 5.3%; Tau ThT inhib: inconclusive

How did Fc1cnc(N/N=C/c2ccc(-c3ccc(Br)cc3)o2)nc1N1CCOCC1 do in these assays?
TRb-SRC2 inh: -4.3%; Tau fluor cs: 12.6µM*[quencher]; TR SRC2 fluor cs: -2.9%; Tau fibril FP: -5.0%; Tau ThT inhib: 10µM*

How did O=C(c1ccco1)[C@@H]1[C@@H]2C(=O)N(c3ccc(F)cc3)C(=O)[C@@H]2[C@H]2C=Cc3ccccc3N21 do in these assays?
TRb-SRC2 inh: 13.3%; Tau fluor cs: -24.8%; TR SRC2 fluor cs: 2.2%; Tau fibril FP: inconclusive; Tau ThT inhib: 14.1µM*

What do the screens show for `O=C(/C=C/c1c(Cl)cccc1Cl)n1cccn1`?
TRb-SRC2 inh: -5.6%; Tau fluor cs: -13.5%; TR SRC2 fluor cs: -1.8%; Tau fibril FP: inconclusive; Tau ThT inhib: 10µM*

How did CC(=O)Nc1cccc(-c2nnc(SCC(=O)c3cc([N+](=O)[O-])ccc3Br)o2)c1 do in these assays?
TRb-SRC2 inh: 11.0%; Tau fluor cs: 14.1µM*[quencher]; TR SRC2 fluor cs: -13.3%; Tau fibril FP: -19.3%; Tau ThT inhib: inconclusive

Results for C/C(=N\Nc1ccc(S(N)(=O)=O)cc1[N+](=O)[O-])c1ccco1 ?
TRb-SRC2 inh: -4.9%; Tau fluor cs: inconclusive; TR SRC2 fluor cs: -3.6%; Tau fibril FP: -3.6%; Tau ThT inhib: 5.01µM*

What do the screens show for `CCOc1cc(/C=C2\C(=O)N(CCC#N)N=C2C)ccc1OCC(N)=O`?
TRb-SRC2 inh: -19.6%; Tau fluor cs: -3.4%; TR SRC2 fluor cs: -3.2%; Tau fibril FP: -5.4%; Tau ThT inhib: -11.3%

Results for Cc1ccc(/C=C2\C(=O)Nc3ccccc32)o1 ?
TRb-SRC2 inh: -13.2%[53 µM]; Tau fluor cs: 0.8%; TR SRC2 fluor cs: 0.112µM*[quencher]; Tau fibril FP: -3.5%; Tau ThT inhib: 5.4%

What do the screens show for `CCOc1ccc(CC2S/C(=N/N=C/c3ccco3)NC2=O)cc1` (configuration not stated)?
TRb-SRC2 inh: 2.8%; Tau fluor cs: -4.8%; TR SRC2 fluor cs: -0.9%; Tau fibril FP: -5.4%; Tau ThT inhib: 2.1%

How did Cn1sc(=O)n(Cc2ccccc2)c1=O do in these assays?
TRb-SRC2 inh: -0.2%; TR SRC2 fluor cs: 2.3%

What do the screens show for `CCOC(=O)Cc1c(C)c2ccc(N(CC)CC)cc2oc1=O`?
TRb-SRC2 inh: inconclusive; Tau fluor cs: -28.6%; TR SRC2 fluor cs: -7.8%; Tau fibril FP: inconclusive; Tau ThT inhib: 14.1µM*

Compound activity as filed in PubChem.
